Compounds without any hit were thinned out: in the full panel of roughly 79,000, 15% have a hit. Values without a mark were called inactive. Calls of active or inactive are those of the source. Rule as the data show it: active = growth inhibition above about 70%; inactive = the rest.

Assay [1] in a line: NCI Yeast Anticancer Drug Screen. Data for the rad50 strain (AID 155).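 Also: 0% = growth of vehicle-only cultures of the same strain.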 As to conditions: S. cerevisiae rad50 strain growth inhibition, stronger effect = higher value. The gist of the method:
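Vehicle-treated cultures provide the reference for the growth inhibition reported for compound-exposed, repair-deficient yeast.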

Assay [2] is described as follows: NCI Yeast Anticancer Drug Screen. Data for the mec2-1 strain (AID 157). As to conditions: S. cerevisiae mec2-1 strain, stronger effect = higher value. The gist of the method: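 Readout is yeast growth inhibition, normalised to vehicle-treated controls, in the mec2-1 strain exposed to compound.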
Assay [3] can be described thus: NCI Yeast Anticancer Drug Screen. Data for the sgs1 mgt1 strain (AID 161).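 Also: 0% = growth of cultures given vehicle only.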 As to conditions: S. cerevisiae sgs1 mgt1 strain, stronger effect = higher value. The gist of the method:
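Yeast cells carrying a defined DNA-repair defect were exposed to test compounds. Growth inhibition was measured relative to vehicle-treated controls.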

Assay [4] in a line: NCI Yeast Anticancer Drug Screen. Data for the cln2 rad14 strain (AID 165).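 Also: 0% = growth equal to vehicle treated cultures.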 To be noted: S. cerevisiae cln2 rad14 strain, stronger effect = higher value. The gist of the method:
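Relative to vehicle controls, growth inhibition of compound-treated cln2 rad14 yeast was recorded.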

Assay [5] is described as follows: NCI Yeast Anticancer Drug Screen. Data for the bub3 strain (AID 167). As to conditions: S. cerevisiae bub3 mutant strain, stronger effect = higher value. Put shortly: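 Mutant yeast screening strain plus compound; vehicle-treated cultures serve as the 0% inhibition reference.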
A short description of assay [6]: NCI Yeast Anticancer Drug Screen. Data for the mlh1 rad18 strain (AID 175). To be noted: S. cerevisiae mlh1 rad18 strain growth inhibition, stronger effect = higher value. Put shortly:
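Test agents were incubated with a yeast strain of defined genotype (DNA damage repair defect). Inhibition of growth was derived by comparison with vehicle-exposed cultures.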

Where [7] appears, read: at 5.0 µM (retest, dose inferred, filed as 0.5).
Setting [8] is: at 50.0 µM (retest, dose inferred, filed as 5.0).

As to `O=C(/C(=N/O)[n+]1ccccc1)c1ccccc1`, the growth inhibition in assay [1] (setting [7]) was -4%; in assay [1] (setting [8]), 69%; in assay [1] (at 50.0 µM), 73.2% (active); in assay [2] (setting [7]), -3%; in assay [2] (setting [8]) it was 60%; in assay [2] (at 50.0 µM) it was 26.8%. Further, the growth inhibition was -9% in assay [3] (setting [7]); 33% in assay [3] (setting [8]); 41.7% in assay [3] (at 50.0 µM); -6% in assay [4] (setting [7]); -7% in assay [4] (setting [8]); -10.8% in assay [4] (at 50.0 µM). Further, the growth inhibition in assay [5] (setting [7]) is -1%; in assay [5] (setting [8]) it was 94% (active); in assay [5] (at 50.0 µM), 41.8%; in assay [6] (setting [7]), 4%; in assay [6] (setting [8]), 53%; in assay [6] (at 50.0 µM) it was 78.5% (active).
As to `CCOC(=O)c1cc2c(nc1NCc1ccc(OC)c(OC)c1)/C(=C/c1ccccc1)CCCC2`, the growth inhibition in assay [1] (setting [7]) was 38%; in assay [1] (setting [8]), 94% (active); in assay [1] (at 50.0 µM) it was 90.2% (active); in assay [2] (setting [7]), 17%; in assay [2] (setting [8]) it was 93% (active); in assay [2] (at 50.0 µM), 88.8% (active). For the same molecule, the growth inhibition in assay [3] (setting [7]) is 47%; in assay [3] (setting [8]) it was 94% (active); in assay [3] (at 50.0 µM), 91.8% (active); in assay [4] (setting [7]), 28%; in assay [4] (setting [8]), 84% (active); in assay [4] (at 50.0 µM), 80.2% (active). The growth inhibition in assay [5] (setting [7]) was 49%; in assay [5] (setting [8]) it was 94% (active); in assay [5] (at 50.0 µM) it was 92.5% (active); in assay [6] (setting [7]), 58%; in assay [6] (setting [8]), 92% (active); in assay [6] (at 50.0 µM), 90.2% (active).
`COc1ccc2c(c1)CCC/C2=N\NS(=O)(=O)c1c(C)cc(C)cc1C`: the growth inhibition is 15% in assay [1] (setting [7]); 59% in assay [1] (setting [8]); 26.2% in assay [1] (at 50.0 µM); 16% in assay [2] (setting [7]); 60% in assay [2] (setting [8]); -43.2% in assay [2] (at 50.0 µM). The growth inhibition in assay [3] (setting [7]) was 16%; in assay [3] (setting [8]), 38%; in assay [3] (at 50.0 µM), 37.1%; in assay [4] (setting [7]) it was 8%; in assay [4] (setting [8]) it was 68%; in assay [4] (at 50.0 µM), 73.5% (active). The growth inhibition was 11% in assay [5] (setting [7]); 52% in assay [5] (setting [8]); 54.8% in assay [5] (at 50.0 µM); 26% in assay [6] (setting [7]); 75% (active) in assay [6] (setting [8]); 5.7% in assay [6] (at 50.0 µM).
Consider `Cc1ccc(S(=O)(=O)N/N=C/Cc2ccccc2)cc1`, for which the growth inhibition is 2% in assay [1] (setting [7]); 96% (active) in assay [1] (setting [8]); 87.5% (active) in assay [1] (at 50.0 µM); -13% in assay [2] (setting [7]); 98% (active) in assay [2] (setting [8]); 7% in assay [2] (at 50.0 µM). In addition, the growth inhibition in assay [3] (setting [7]) was 3%; in assay [3] (setting [8]) it was 98% (active); in assay [3] (at 50.0 µM), 79.8% (active); in assay [4] (setting [7]), -3%; in assay [4] (setting [8]), 95% (active); in assay [4] (at 50.0 µM), 11.6%. Moreover, the growth inhibition in assay [5] (setting [7]) was -5%; in assay [5] (setting [8]) it was 97% (active); in assay [5] (at 50.0 µM), 12.1%; in assay [6] (setting [7]) it was 28%; in assay [6] (setting [8]), 98% (active); in assay [6] (at 50.0 µM), 85.3% (active).
On to `COC(=O)/C(C(C)=O)=C(\OC(C)=O)c1ccc(OC)c(OC)c1`, for which the growth inhibition in assay [1] (setting [7]) was -14%; in assay [1] (setting [8]), 80% (active); in assay [1] (at 50.0 µM), 93.5% (active); in assay [2] (setting [7]), -11%; in assay [2] (setting [8]), 93% (active); in assay [2] (at 50.0 µM), 91% (active). Also, the growth inhibition was -5% in assay [3] (setting [7]); 88% (active) in assay [3] (setting [8]); 46.2% in assay [3] (at 50.0 µM); -11% in assay [4] (setting [7]); 85% (active) in assay [4] (setting [8]); 95.5% (active) in assay [4] (at 50.0 µM). For the same molecule, the growth inhibition was -2% in assay [5] (setting [7]); 86% (active) in assay [5] (setting [8]); 98.1% (active) in assay [5] (at 50.0 µM); -19% in assay [6] (setting [7]); 91% (active) in assay [6] (setting [8]); 60% in assay [6] (at 50.0 µM).
As for `Cc1n[n+]([O-])c(C)cc1[N+](=O)[O-]`, the growth inhibition in assay [1] (setting [7]) is 0%; in assay [1] (setting [8]), 50%; in assay [1] (at 50.0 µM), 93.7% (active); in assay [2] (setting [7]), 4%; in assay [2] (setting [8]) it was 32%; in assay [2] (at 50.0 µM), 44.6%. The growth inhibition in assay [3] (setting [7]) is 17%; in assay [3] (setting [8]), 87% (active); in assay [3] (at 50.0 µM) it was 85.6% (active); in assay [4] (setting [7]), -5%; in assay [4] (setting [8]), 42%; in assay [4] (at 50.0 µM) it was 76.5% (active). For the same molecule, the growth inhibition in assay [5] (setting [7]) is -8%; in assay [5] (setting [8]), 16%; in assay [5] (at 50.0 µM), 65%; in assay [6] (setting [7]), 58%; in assay [6] (setting [8]), 94% (active); in assay [6] (at 50.0 µM), 92.2% (active).
Regarding `COC1/C=C/OC2(C)Oc3c(C)c(O)c4c(c3C2=O)C(=O)c2cnc(nc2C4=O)/C(C)=C\C=C\C(C)C(O)C(C)C(O)C(C)C(OC(C)=O)C1C` (configuration not stated), the growth inhibition in assay [1] (setting [7]) was 10%; in assay [1] (setting [8]), 97% (active); in assay [1] (at 50.0 µM) it was 53.9%; in assay [2] (setting [7]) it was 17%; in assay [2] (setting [8]), 99% (active); in assay [2] (at 50.0 µM), 55.2%. Besides, the growth inhibition was 9% in assay [3] (setting [7]); 99% (active) in assay [3] (setting [8]); 42.2% in assay [3] (at 50.0 µM); 36% in assay [4] (setting [7]); 97% (active) in assay [4] (setting [8]); 56.1% in assay [4] (at 50.0 µM). The growth inhibition in assay [5] (setting [7]) is 23%; in assay [5] (setting [8]), 98% (active); in assay [5] (at 50.0 µM), 48.9%; in assay [6] (setting [7]) it was 20%; in assay [6] (setting [8]) it was 98% (active); in assay [6] (at 50.0 µM), 50.9%.
With `O=C1CN(/N=C\c2ccc([N+](=O)[O-])o2)C(=O)N1`, the growth inhibition in assay [1] (setting [7]) was 11%; in assay [1] (setting [8]), 48%; in assay [1] (at 50.0 µM), 56.5%; in assay [2] (setting [7]), 4%; in assay [2] (setting [8]), 29%; in assay [2] (at 50.0 µM), 15.2%. The growth inhibition in assay [3] (setting [7]) was 2%; in assay [3] (setting [8]) it was 39%; in assay [3] (at 50.0 µM), 41%; in assay [4] (setting [7]), -5%; in assay [4] (setting [8]) it was 18%; in assay [4] (at 50.0 µM), -8.35%. Moreover, the growth inhibition was 3% in assay [5] (setting [7]); 26% in assay [5] (setting [8]); 27.5% in assay [5] (at 50.0 µM); 19% in assay [6] (setting [7]); 65% in assay [6] (setting [8]); 69.8% in assay [6] (at 50.0 µM).
In the case of `CCCCCCCCCCN`, the growth inhibition is 1% in assay [1] (setting [7]); 51% in assay [1] (setting [8]); 65.8% in assay [1] (at 50.0 µM); -1% in assay [2] (setting [7]); 13% in assay [2] (setting [8]); 34.6% in assay [2] (at 50.0 µM). In addition, the growth inhibition in assay [3] (setting [7]) is 7%; in assay [3] (setting [8]), 36%; in assay [3] (at 50.0 µM) it was 71% (active); in assay [4] (setting [7]) it was 6%; in assay [4] (setting [8]) it was 19%; in assay [4] (at 50.0 µM), 42.2%. Besides, the growth inhibition in assay [5] (setting [7]) was 7%; in assay [5] (setting [8]) it was 30%; in assay [5] (at 50.0 µM), 47.2%; in assay [6] (setting [7]), 6%; in assay [6] (setting [8]), 36%; in assay [6] (at 50.0 µM), 46.8%.

The values are drawn from PubChem BioAssay (NCI).
